# Measured values: PubChem BioAssay
# Assay: probe aNOTCH2 binding on compound microarray – biochemical, small-molecule microarray, 635/667 nm fluorescence, primary screen (AID 1121);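 note: score merges feature fluorescence read at 667 nm with its signal to noise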
# Settings: higher = more signal
row,SMILES,composite z-score
1,CCCNC(=O)OC[C@H]1O[C@H](CCON=CC[C@@H]2C=C[C@H](OC(C)=O)[C@@H](COC(C)=O)O2)C=C[C@@H]1Oc1ccc(OC)cc1,-0.14
2,O[C@@H](Cc1ccccc1)[C@H]1C2C=CCCC(c3ccccc3)=C2CN1Cc1cccc(Cl)c1 (stereo partly specified),-0.0746
3,CCCC[C@@H]1C[C@H]1[C@@H](NS(=O)(=O)c1cccc2cccnc12)c1ccc(-c2ccccc2)cc1,-0.0817
4,O=C1C2=CC[C@H]3C(=O)N(Cc4ccc5c(c4)OCO5)C(=O)[C@H]3[C@H]2[C@H](O)[C@@H]2O[C@H]12,-0.14
5,CCOC(=O)[C@H](CC(C)C)NC(=O)CCC1CC(OC(=O)NCCc2ccc(F)cc2)CC2(CCCC(COC(=O)NCc3ccccc3)O2)O1 (stereo partly specified),-0.131
6,CCCNC(=O)[C@@H]1c2ccccc2C(=O)N(Cc2ccccc2Cl)[C@H]1c1ccc(CO)cc1,-0.0631
7,CO[C@@H]1COC(=O)CC=C[C@@H](C)COC(=O)[C@H](COCc2ccccc2)NC(=O)CC=C[C@H]1C,-0.108
8,C=COC[C@H]1CN2[C@@H](CC[C@@H](C)[C@@H]2c2ccc(Br)cc2)C(=O)O1,0.0877
9,COC(=O)[C@H](C)NC(=O)CCC1CC(OC(=O)NCCc2ccc(F)cc2)CC2(CCCC(COC(=O)NCCc3ccc(Cl)cc3)O2)O1 (stereo partly specified),-0.0261
10,COCCCNC(=O)[C@@]1(Sc2ccc(C)cc2)CC(=O)N(Cc2ccccc2)[C@@H]1c1ccc(CO)cc1I,0.0079
11,Cc1ccc(S(=O)(=O)N[C@@H]2COC(=O)[C@H](C)COC(=O)CC=C[C@H]2C)cc1,-0.0817
12,C=CC[C@]1(C(=O)NCc2ccccc2)N=C(c2ccc(OCCCO)cc2)O[C@H]1c1ccccc1,-0.123
13,CCOc1ccc(N2C(=O)/C(=C/C=C/c3ccccc3OC)S(=O)(=O)C2c2cccc([N+](=O)[O-])c2)cc1 (stereo unspecified),-0.0793
14,CO[C@H]([C@@H](C)[C@H](OC)c1ccccc1)[C@H](C)[C@@H](OC)[C@H](C)C(C)=O,-0.0551
15,CC(=O)O[C@H]1C2=C(C(=O)[C@@H]3O[C@@H]31)[C@H]1C(C)O[C@@H]2[C@@]23C(=O)[C@@H]4O[C@@H]4[C@@H](O)C2=CO[C@H](C)[C@@H]13 (stereo partly specified),-0.0937
16,CC(C)=NOCc1ccc(-c2cc(-c3ccccc3)no2)cc1,-0.169

row,SMILES,composite z-score
1,C=CCC(OC(C)=O)[C@@H]1[C@@H](N(Cc2cc3ccccc3o2)C(=O)Cc2ccc(F)cc2)c2cc(OCCCO)ccc2N1C(=O)Cc1ccc(OC)cc1 (stereo partly specified),-0.178
2,CCN1C(=O)[C@H]2[C@H]3[C@H](O)C=CC(=O)[C@@H]3CC[C@H]2C1=O,-0.117
3,CC(C)OC(=O)C=C1C[C@@H](c2ccc(C#N)cc2)O[C@@H](c2ccc(C#N)cc2)O1,0.0186
4,NC(=O)NCC#Cc1ccc2c(c1)[C@]1(C(=O)N2)[C@H](c2ccc(O)cc2)N2[C@H](c3ccccc3)[C@H](c3ccccc3)OC(=O)[C@H]2[C@@H]1C(=O)N1CCCCCCC1,-0.172
5,Cc1cc2c(nc1C)CCCN2CC(O)CN1CCN(C)CC1 (stereo unspecified),-0.149
6,C[C@@H]1C=CCC(=O)OC[C@H](C)C(=O)N[C@@H](C)C(=O)OC1,-0.144
7,COc1ccc([Si](C)(C)[C@@H]2[C@@H](CCO)O[C@]3(C(=O)N(Cc4ccc(NC(C)=O)cc4)c4ccccc43)[C@H]2C)cc1,0.0884
8,COc1ccc([Si](C)(C)[C@H]2[C@H](CC(=O)N3CCC[C@H]3CO)O[C@@]3(C(=O)N(Cc4cccc(N5C(=O)COc6ccccc65)c4)c4ccccc43)[C@@H]2C)cc1,-0.0556
9,C[C@@H](c1ccccc1)N1C(=O)[C@H]2[C@H]3[C@H](O)C=CC(=O)[C@@H]3CC[C@H]2C1=O,-0.132
10,C=C(COC)/C(=C/C[C@H](OC(=O)c1ccncc1)c1ccc(CO)o1)c1cc(C(=O)OC)ccc1OC,-0.0255
11,COC(=O)CC=C[C@H](C)[C@H](CO)NS(=O)(=O)c1ccc(C)cc1,-0.13
12,C#CCCCON=C1C[C@@H](O)[C@@H](O)[C@@H]2[C@@H]3C(=O)N(c4cccc(Oc5ccccc5)c4)C(=O)[C@@H]3CC[C@@H]12,-0.244
13,CC(C)(C)OC(=O)CC[C@]1(C(N)=O)COC(c2ccc(OCCCO)cc2)=N1,0.357
14,CC[C@@H](c1ccccc1)n1c(=O)n2n(c1=O)[C@H]1[C@H](O)[C@@H]3O[C@@H]3C(=NOCC=C(C)CCC=C(C)C)[C@H]1CC2,-0.084
15,COc1ccc(O[C@H]2C=C[C@@H](c3ccccc3)O[C@@H]2COC(=O)CCC(C)=NOC(C)CN2CCCCc3nc(C)c(C)cc32)cc1 (stereo partly specified),-0.179
